Screening results deposited in PubChem by National Center for Advancing Translational Sciences (NCATS).
Sampled rows, rich in hits. Any-hit rate of the full collection: about 10%.
HP1b binding inh = inhibitors of HP1-beta chromodomain binding to methylated histone tails; AID 540317; Potency, µM (highest dose often 114 µM), hits mostly inhibitors; AlphaScreen HP1-beta / biotin-H3K9me3 peptide binding; 390,000 compounds, 0.56% hits; also: nearly all actives have a fitted effect of over 70% in size
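Compound inhibition of the preformed complex between 50 nM HP1-beta and 50 nM biotinylated H3K9me3 peptide was read by AlphaScreen. Buffer was PBS pH 7.4 with 0.01% Tween-20. Incubations ran 30 min at room temperature, with 10 ug/mL donor/acceptor beads.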
BAZ2B block = blocks human BAZ2B | Q9UIF8 | AlphaScreen BAZ2B-H3K14Ac peptide displacement | Potency, µM (top dose mostly 114 µM), hits mostly inhibitors | 360,000 compounds, 4.4% hits | AID 504333; also: nearly all actives have a fitted effect of over 60% in size
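Multi-concentration screen (max 110 uM) measuring displacement of acetylated histone H3 peptide from BAZ2B by AlphaScreen, using 50 nM protein, 50 nM peptide and 10 ug/mL streptavidin donor plus Ni-chelate acceptor beads.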
G9a inh = G9a (human) methyltransferase inhibition; Q96KQ7; G9a H3K9 monomethylation, AlphaScreen, 2 h; Potency, µM (doses to about 102 µM), actives largely listed as inhibitors; 350,000 compounds, 8.8% hits; also: nearly all actives have a fitted effect of over 75% in size
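Methyltransferase reactions run at room temperature for 2 h (20 nM enzyme, 500 nM biotin-H3K9 peptide, 20 uM SAM) after a 15 min compound preincubation; product detected by AlphaScreen beads and anti-H3K9me1 antibody.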
CtBP-E1A inh = inhibitors of CtBP/E1A interaction; AlphaScreen GST-E1A/His-CtBP binding, 1536-well; active compounds read low; activity change, % (no concentration beside the values); 340,000 compounds, 0.49% hits; AID 651724; in the data active = activity change below about -65%; inconclusive = mostly about -30% to -63%
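Protein mix (5X: 125 nM each GST-E1A, His-CtBP) was incubated with pinned compound 2 h at 37 deg C in dark, in 50 mM Tris pH 8.0 buffer with 300 mM NaCl. Glutathione donor and nickel acceptor beads followed; AlphaScreen signal read after 1 h.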
Six1-Eya2 blk = inhibitors of human Six1/Eya2 interaction; activity change, % (no concentration beside the values); Q15475+O00167; 360,000 compounds, 0.56% hits; AlphaScreen GST-Six1/His-Eya2 binding, biochemical; active compounds read low; in the data active = activity change below about -65%; inconclusive = mostly about -30% to -63%
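AlphaScreen with GST-Six1 and His-Eya2 (5X mix: 250 nM and 500 nM), glutathione donor and nickel acceptor beads; buffer 50 mM Tris pH 8.0, 300 mM NaCl, 1 mM TCEP; 1 h at 37 C in the dark.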
JMJD2A Tudor = JMJD2A Tudor domain (human) inhibition. Potency, µM (titrated, usually from 114 µM), usual class: inhibitors. 390,000 compounds, 4.4% hits. AlphaScreen JMJD2A-Tudor / H3K4me3 peptide binding. O75164; also: nearly all actives have a fitted effect of over 50% in size
Large screens that a line does not name were inactive; ! = not confirmed by another sample. Unless noted, calls follow the shape of the dose curve; as a rule, active = well fitted inhibition curve with a large enough effect; inconclusive = small, poorly fitted or top-dose-only effect; inactive = no such curve, though single readings can be large or run the other way.

Cc1c(NC(=O)CSc2nc3ccccc3[nH]2)c(=O)n(-c2ccccc2)n1C	none (no result: BAZ2B block)
CNC(=O)Nc1ccc2snnc2c1	G9a inh 50µM
Cc1ccccc1OCCC(=O)OCC(=O)Nc1ccc(N2CCOCC2)cc1	none
O=C(CNC(=O)c1ccccc1)OC(C(=O)Nc1ccc2c(c1)OCO2)c1ccccc1 (stereo not drawn)	none (no result: HP1b binding inh, BAZ2B block, G9a inh, CtBP-E1A inh, Six1-Eya2 blk)
Cc1cc(C)c2nc(N3C(=O)C(O)=C(C(=O)c4ccco4)C3c3cccc(O)c3)sc2c1 (stereo not drawn)	BAZ2B block inconclusive, JMJD2A Tudor inconclusive
O=C(CN1CCN(c2cccc(Cl)c2)CC1)NC1CCCc2ccccc21 (stereo not drawn)	BAZ2B block inconclusive
Cc1[nH]c2ccccc2c1/C=N/NC(=O)c1cccc([N+](=O)[O-])c1	none (no result: CtBP-E1A inh)
Cc1ccc(-c2nc(N)sc2C)cc1	BAZ2B block inconclusive, G9a inh 50µM (no result: CtBP-E1A inh)
CCCn1c(SCC(=O)Nc2cc(S(=O)(=O)N3CCOCC3)ccc2OC)n[nH]c1=O	G9a inh 3.16µM
CCC(=O)Nc1c2c(nn1-c1ccc(C)cc1C)CSC2	G9a inh 50µM
S=c1[nH]nc(CSCCOc2ccc(Cl)cc2Cl)o1	G9a inh 20µM
O=C(O)COc1ccccc1/C=N/NC(=O)c1cc(-c2ccc(F)cc2)nc2ccccc12	CtBP-E1A inh inconclusive, Six1-Eya2 blk -72, JMJD2A Tudor inconclusive
CN(C)C(=O)CSc1nnc(Cc2ccccc2)n1Cc1ccco1	G9a inh inconclusive
O=C1C(=Cc2cccs2)C(=O)c2ccccc21	none
Cc1ccc(NCCC(=O)c2cccs2)cc1C	HP1b binding inh inconclusive, BAZ2B block inconclusive, G9a inh 31.6µM, JMJD2A Tudor 56.2µM
COc1ccccc1Nc1nnc(SCc2nnc(-c3cc(OC)c(OC)c(OC)c3)o2)s1	G9a inh 14µM, JMJD2A Tudor inconclusive
C/C(=N\NC(=O)c1ccc(Cn2cc([N+](=O)[O-])cn2)o1)c1cccc(NC(=O)c2cccnc2)c1	Six1-Eya2 blk inconclusive
COc1cccc(-n2c(Cn3nc(C(F)(F)F)cc3C)n[nH]c2=S)c1	G9a inh 8.9µM, JMJD2A Tudor 56µM
c1ccc(Sc2ncccn2)nc1	G9a inh 32µM (no result: CtBP-E1A inh)
O=C(Nc1cccc(Cl)c1Cl)c1cc2nc(-c3ccc4c(c3)OCO4)cc(C(F)(F)F)n2n1	none (no result: CtBP-E1A inh, Six1-Eya2 blk)
O=C1CSC(=Nc2cc(Cl)ccc2Cl)N1	none
CC(=NNC(=S)N1CCCC1)c1ccccn1	Six1-Eya2 blk inconclusive (no result: HP1b binding inh, BAZ2B block, G9a inh, JMJD2A Tudor)
COc1ccccc1CNC(=O)CCc1c(C)nn(-c2ccc(N3CCCCC3)nn2)c1C	none (no result: CtBP-E1A inh, Six1-Eya2 blk)
C/C(=N\Nc1ccc(Cl)c(C(=O)O)c1)c1ccc(N2CCOCC2)cc1	G9a inh 40µM
O=C(CCCN=C1NS(=O)(=O)c2ccccc21)OCc1ccc(F)cc1	none
Cc1nn(S(=O)(=O)c2ccc(C(C)C)cc2)c(C)c1S(=O)(=O)N1CCCCCC1	none (no result: CtBP-E1A inh, Six1-Eya2 blk)
c1cc2c(cc1C1CCCCC1)c1c3n2CCCNC3CCC1 (stereo not drawn)	HP1b binding inh inconclusive, BAZ2B block 35.5µM, G9a inh 17.8µM, Six1-Eya2 blk inconclusive, JMJD2A Tudor 44.7µM
COc1cc(C2C=C(c3cccs3)Nc3ncnn32)cc(OC)c1OC (stereo not drawn)	G9a inh 32µM, JMJD2A Tudor inconclusive
CSc1ccc(C2c3[nH]c4ccccc4c3CCN2C(=O)CCC2CCCC2)cc1 (stereo not drawn)	BAZ2B block inconclusive, JMJD2A Tudor inconclusive (no result: CtBP-E1A inh, Six1-Eya2 blk)
O=C(NC(Cc1ccccc1)C(=O)N1CCN(c2ccccc2O)CC1)c1ccccc1 (stereo not drawn)	G9a inh 50.1µM
COc1ccccc1CN(C)CC(=O)Nc1cccc(S(=O)(=O)N2CCCC2)c1	JMJD2A Tudor 0.794µM (no result: BAZ2B block, G9a inh)
Cc1ccc(C(=O)/C=C/c2cn(CC(O)CN3CCCCCC3)c3ccccc23)cc1 (stereo not drawn)	BAZ2B block inconclusive, G9a inh inconclusive, JMJD2A Tudor 50µM (no result: CtBP-E1A inh, Six1-Eya2 blk)
Cc1ccc(-n2nc(C)c3c(C)c(CCC(=O)NCc4ccc(Cl)cc4)c(C)nc32)cc1	none (no result: CtBP-E1A inh, Six1-Eya2 blk)
Cc1ccc(-c2nc3cnccn3c2Nc2ccc(C(C)C)cc2)o1	HP1b binding inh inconclusive, JMJD2A Tudor 45µM (no result: BAZ2B block, G9a inh, CtBP-E1A inh, Six1-Eya2 blk)
COCCCNC(=O)C1CCN(c2cc(C)nc3c(-c4ccc(Cl)cc4)c(C)nn23)CC1	none (no result: CtBP-E1A inh, Six1-Eya2 blk)
CCOc1ccc(Cl)cc1S(=O)(=O)N1CCC(C(=O)N2CCCC2)CC1	none (no result: G9a inh)
Cc1ccc2onc(CC(=O)N3CCN(c4ccccc4)CC3)c2c1	none (no result: CtBP-E1A inh, Six1-Eya2 blk)
COC(=O)Nc1sc2c(c1C(=O)NCc1ccco1)CCC2	BAZ2B block inconclusive, JMJD2A Tudor 56µM
CCc1ccc(NC(=O)CN2CCCN(Cc3cccc(Cl)c3)S2(=O)=O)cc1	none (no result: CtBP-E1A inh, Six1-Eya2 blk)
CC(C)N(C)CCOC(=O)c1ccccc1Br	JMJD2A Tudor 50µM
Cc1ccc2c(c1)-c1onc(C(=O)N(C)c3ccc(F)cc3)c1CO2	none (no result: CtBP-E1A inh, Six1-Eya2 blk)
Cc1ccc(S(=O)(=O)Nc2ccc(O)c3ncccc23)cc1	BAZ2B block 22µM, G9a inh inconclusive, CtBP-E1A inh -93, Six1-Eya2 blk -91, JMJD2A Tudor 40µM
COc1ccccc1/C=C/C(=O)NCC(=O)N/N=C(/C)c1ccco1	none
COc1cc(C(=O)NNC2=NC(C)(C)Cc3cc(C)c(C)cc32)cc(OC)c1OC	none
O=c1cc(-c2cccc(F)c2)[nH]c2ccccc12	G9a inh 32µM!
CCOc1cc(N2CCOCC2)c(OCC)cc1NC(=O)COC(=O)[C@@H]1CCCN1S(=O)(=O)c1ccccc1F	BAZ2B block inconclusive, G9a inh 45µM
Cc1cc(C(=O)N/N=C/c2c(C)[nH]n(-c3ccccc3)c2=O)n[nH]1	BAZ2B block 28µM, CtBP-E1A inh -94, Six1-Eya2 blk -91, JMJD2A Tudor 50µM
CCCNC(=O)c1c2c(nc3ccccc13)C(=O)N(C1CCCCC1)C2	none (no result: CtBP-E1A inh, Six1-Eya2 blk)
O=C(O)c1cccc(NC(=S)N/N=C/c2ccccc2OCc2cccc(Br)c2)c1	HP1b binding inh inconclusive, BAZ2B block 44.7µM, G9a inh 44.7µM, JMJD2A Tudor 50.1µM
CCN(CC)CCCNC(=O)CCC(=O)NNc1nc2ccccc2c2nc(C)nn12	BAZ2B block inconclusive
